In the supplement of paper PMC6555819:

test system: THRa homodimer (NR concentration 90 nM); assay: PBM binding z-score (relative to random genomic background probes); higher = stronger binding; sequences stand for … in GC…GCGATTGACAGCGTAGAATGAAGG
Method in brief: (§1)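 On custom Agilent 4×180K arrays, double-stranded probes with 34-nt variable regions carried direct-repeat seeds, single-nucleotide variants, half-site ablations or random human genomic background. Ligand-free nuclear receptor dimers were applied for 1 h, and binding was read with antibodies against each partner (one per run). Binding z-scores come from regression-normalized fluorescence, with the random background probes as reference.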

Sequence	PBM binding z-score
CAAACTAGGTCAAGAAGTCAAAGTCCGCTTCCCG	0.74
TCTTGTAGATCAACAGGAGGTCAAGAAAGATCGA	0.86
TCAGACAGGTGAAGGGAACTCAGGTACGCAGTCG	0.717
ATAATGAGGTTACCAAAGATCAGGGAAACGCTTG	1.1
TCGAGTAGGTTAGTCGGGGCATCCAGCCAACATA	-0.433
ACAGACAGGTGATGAATGTAACTCAGGCTATCAT	-0.294
GCTATAAGTTGAAAGGGCAACCGAATGATTCTCG	-0.205
ATATGTAGGGTAGCTGGGGTCATTCAGACTAGGC	3.57
CCGCCTGGGGCAAAGGTTACCATACTCAGTACGA	0.443
ACTATTAGTTGACTTAGGGCAACCTATACGACGC	0.279
ATCTCTAGGTAAGACTCAGTTCGGTGAAGAACGC	0.697
TCTTGTAGATCATAGGTTAAGAAAGCCGAAGCCT	-0.386
AGAATGAGGTTAGGATCAGGGAAACAGAATACAT	0.948
GCTAGTTGGTCAGTAAAAGGTCACCCACCGGTCG	1.89
CGCCCAAGGTCAAAGGTCAGTGAAGAGATGACGG	2.31
TCTAGTTGGTGAAAGGTCACACACTCGAAATGCG	2.01
ATATGTAGGTTAGCTGGGATCATTCAGACTAGGC	-0.1
CGTCCAAGGTCATAGGACGTCAGTGAAGACAGAT	2.24
TCTGCTAGGTCAGTTGGTCAGATAACGAGCTGCC	0.154
TAGCCTAGGTCATTCAGGGTCCAGTATAGAAAGC	0.899

Sequence	PBM binding z-score
ATCTCGAGGTAACCAAGTTCAGTGAATGCCGAAC	0.867
CCTTCTGGGCCAAAGGTCATTGATTCCAATGCTC	0.658
GTACCAAGGTGAATAGGTCGTTGTTGAGTAGGCG	0.601
CGAACTAGGTCATCCAGGACAGTGAGTACATTGA	2.14
CGTCCAAGGTCAGCAGGTCAGCGAAAGCGACGTG	2.74
GCCATTAGTTGAAAGGGCAACCGAATGATTCTCG	-0.31
CCTATTAGTTGAACATAAGGGCAACCGAAGCTCG	1.04
CAAACTAGGTGAAGGTCAAAGTCGGTTTGTGCCA	0.696
CCTACAGGGCCAAAAAGGTCATTGATGCCGATAA	0.419
CATACAGGGTCAGCTAGGCCAGATTAGGGACGGC	1.09
GGAACGAGGGCATTCGAGTTGATACCATGGCGAT	-0.337
CCTACTGGGCCACGAAAGGTCATTAATTCAGTGA	1.04
TCTCGGAGGACTCGAAGGTCAGAGCTTTCCAGAG	-0.0603
GCAGACAGGTGAAATGCAGGTAACTCAGGGTGGC	-0.107
AGAAGGAGGTTATTAAGATCAGGGAATTGCGGTC	0.884
ATCTCTAGGTAACCAAGTTCAGTGATTGCCGAAC	0.949
GCAGACAGGTGAAACGCAGGTAGCTCAGGGTGGC	-0.86
CCTAGTTGGTCAGGAGGTCACACACCGGATATGA	2.6
TCTTGTAGATCAACAGGAGGTTAAGAATGATCGA	-0.347
ACTATTAGTTGAGACGAGGGCAACCAATAGGTTG	0.217

test system: VDR homodimer (NR concentration 270 nM); assay: as above
Method in brief: as §1

Sequence	PBM binding z-score
CAAACTAGGTCAAGAAGTCAAAGTCCGCTTCCCG	0.478
TCTTGTAGATCAACAGGAGGTCAAGAAAGATCGA	0.803
TCAGACAGGTGAAGGGAACTCAGGTACGCAGTCG	0.463
ATAATGAGGTTACCAAAGATCAGGGAAACGCTTG	0.486
TCGAGTAGGTTAGTCGGGGCATCCAGCCAACATA	-0.177
ACAGACAGGTGATGAATGTAACTCAGGCTATCAT	-0.0787
GCTATAAGTTGAAAGGGCAACCGAATGATTCTCG	0.188
ATATGTAGGGTAGCTGGGGTCATTCAGACTAGGC	4.92
CCGCCTGGGGCAAAGGTTACCATACTCAGTACGA	0.257
ACTATTAGTTGACTTAGGGCAACCTATACGACGC	0.34
ATCTCTAGGTAAGACTCAGTTCGGTGAAGAACGC	0.648
TCTTGTAGATCATAGGTTAAGAAAGCCGAAGCCT	-0.05
AGAATGAGGTTAGGATCAGGGAAACAGAATACAT	0.389
GCTAGTTGGTCAGTAAAAGGTCACCCACCGGTCG	1.26
CGCCCAAGGTCAAAGGTCAGTGAAGAGATGACGG	3.24
TCTAGTTGGTGAAAGGTCACACACTCGAAATGCG	2.58
ATATGTAGGTTAGCTGGGATCATTCAGACTAGGC	0.36
CGTCCAAGGTCATAGGACGTCAGTGAAGACAGAT	3.01
TCTGCTAGGTCAGTTGGTCAGATAACGAGCTGCC	-0.455
TAGCCTAGGTCATTCAGGGTCCAGTATAGAAAGC	2.74

Sequence	PBM binding z-score
ATCTCGAGGTAACCAAGTTCAGTGAATGCCGAAC	3.01
CCTTCTGGGCCAAAGGTCATTGATTCCAATGCTC	2.23
GTACCAAGGTGAATAGGTCGTTGTTGAGTAGGCG	0.168
CGAACTAGGTCATCCAGGACAGTGAGTACATTGA	4.1
CGTCCAAGGTCAGCAGGTCAGCGAAAGCGACGTG	1.83
GCCATTAGTTGAAAGGGCAACCGAATGATTCTCG	-0.125
CCTATTAGTTGAACATAAGGGCAACCGAAGCTCG	0.571
CAAACTAGGTGAAGGTCAAAGTCGGTTTGTGCCA	2.23
CCTACAGGGCCAAAAAGGTCATTGATGCCGATAA	3.43
CATACAGGGTCAGCTAGGCCAGATTAGGGACGGC	0.951
GGAACGAGGGCATTCGAGTTGATACCATGGCGAT	3.45
CCTACTGGGCCACGAAAGGTCATTAATTCAGTGA	2.25
TCTCGGAGGACTCGAAGGTCAGAGCTTTCCAGAG	-0.0798
GCAGACAGGTGAAATGCAGGTAACTCAGGGTGGC	-0.285
AGAAGGAGGTTATTAAGATCAGGGAATTGCGGTC	1.23
ATCTCTAGGTAACCAAGTTCAGTGATTGCCGAAC	2.76
GCAGACAGGTGAAACGCAGGTAGCTCAGGGTGGC	-0.785
CCTAGTTGGTCAGGAGGTCACACACCGGATATGA	2.82
TCTTGTAGATCAACAGGAGGTTAAGAATGATCGA	0.202
ACTATTAGTTGAGACGAGGGCAACCAATAGGTTG	0.676
